# Test results reported in PubChem BioAssay AID504832 (National Center for Advancing Translational Sciences (NCATS), 2011).
# The campaign covered roughly 310,000 compounds. About 18,000 (5.8%) were called active. A call without a number means that no potency is given here. Not shown: some 22% with an inconclusive outcome. Calls follow the shape of the dose curve; as a rule, active = well fitted inhibition curve with a large enough effect; inconclusive = small, poorly fitted or top-dose-only effect, or another doubt; inactive = no such curve, though single readings can be large or run the other way. The full list was thinned out, with actives kept by preference.
# Assay: Primary qHTS for delayed death inhibitors of the malarial parasite plastid, 48 hour incubation
# Settings: P. falciparum luciferase growth in erythrocytes; series mostly up to 28.7 µM
# Outline: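 Parasite viability was followed by luminescence of a genomically integrated firefly luciferase. Cultures held 0.1% parasitemia at 2% hematocrit (final), incubated under 5% CO2 at 37 C.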
# Potency is read from the fitted curve at half-maximal effect.
Compound,Potency,"activity change, negative = inhibition"
Cc1ccc(S(=O)(=O)N(CC(=O)NCc2ccco2)c2ccccc2C)cc1,inactive,
CCCOc1ccc(C(=O)CCC(=O)OC(C)C(=O)Nc2ccc(NC(C)=O)cc2)cc1 (centres undefined),inactive,
CCC(C)(C)n1nnnc1C(c1ccc(OC)c(OC)c1)N1CCN(C(=O)c2ccco2)CC1 (centres undefined),inactive,
CCc1cccc(CC)c1NC(=O)COc1ccccc1C(=O)c1cc(C#N)c(=O)n(C2CCCCC2)c1,5.86 µM (active),
COc1ccc(-n2c(O)c(C=NCC(c3ccco3)N3CCCC3)c3ccccc3c2=O)cc1OC (centres undefined),9.28 µM (active),
O=C1OC(c2ccc(Cl)cc2)=N/C1=C\c1cccnc1,inactive,
CCC1=C(OC(=O)N(CC)CC)N2C(=O)OC(=NCCc3c[nH]c4ccccc34)[C@]2(C)[C@H]2C1=CC[C@H]1C(=O)N(CC)C(=O)[C@H]12,9.28 µM (active),
CS(=O)(=O)c1ccc(C(=O)OCC(=O)NNC(=O)COc2ccc(Cl)cc2)cc1,inactive,
Cn1cnc2c1c(=O)n(Cc1ccccc1C#N)c(=O)n2C,inactive,
Nc1ccn(C2CC(O)C(CO)O2)c(=O)n1 (centres undefined),inactive,
COCCNC(=O)c1ccc(-n2c(SCc3cccnc3)nc3ccccc3c2=O)cc1,inactive,
CCNC(=S)Nc1cccc(Cl)c1C,inactive,
CCOc1ccc(C(=O)Nc2cc(Cl)ccc2-n2cncn2)cc1OC,inactive,
COc1ccccc1CNC(=O)Cn1cc2c(n1)CCCC2,inactive,
CCCCCNC(=O)C1c2ccccc2Oc2ccccc21,inactive,
CN(CC(=O)Nc1cccc(F)c1)C(=O)CC1CCCC1,inactive,
COCc1cc(C)n(CC(=O)NCC2CCCO2)c(=O)c1C#N (centres undefined),inactive,
CC1CN(C(=S)Nc2ccccc2F)CC(C)O1 (centres undefined),inactive,
CCc1nn(CCCC(=O)NCc2ccc(C)cc2)c(=O)c2cc3occc3n12,inactive,
Cc1sc2ncnc(Sc3nc4ccccc4s3)c2c1C,1.85 µM (active),
O=C(O)Cc1sc(-c2ccccc2)nc1-c1cccs1,inactive,
COc1cc2c(cc1NC(=O)COC(=O)/C=C/c1ccccc1)oc1ccccc12,inactive,

Compound,Potency,"activity change, negative = inhibition"
Cc1ccc(C(=O)N(CC(=O)NC2CCCC2)c2ccc(F)cc2)s1,inactive,
CCn1c(C)cc(=O)cc1-c1ccc(Cl)cc1,inactive,
COc1ccc(C(=O)OCC(=O)N2CC(=O)Nc3ccccc32)cc1Br,inactive,
O=S(=O)(NC1CCCCC1N1CCC(O)CC1)c1ccc(Cl)cc1 (centres undefined),inactive,
C/C=C/C(=O)OCc1csc(CC(=O)Nc2ccccc2C)n1,inactive,
O=C(CC(n1cncn1)C(Cl)(Cl)Cl)c1ccc([N+](=O)[O-])cc1 (centres undefined),,-32.2% [at 0.00184 µM] (inactive)
COc1cccc(NS(=O)(=O)c2ccc(-c3coc(C)n3)cc2)c1,inactive,
CN(Cc1ccccc1)C(=O)c1ccc(NC2=NC3CS(=O)(=O)CC3S2)cc1 (centres undefined),inactive,
CCCC(C)NC(=O)C1CCN(C(=O)C2CC(=O)N(c3ccc(C)cc3)C2)CC1 (centres undefined),inactive,
O=C(CC1Nc2ccccc2NC1=O)Nc1ccccc1 (centres undefined),11.7 µM (active),
CC(Sc1nnc(C2CC2)n1C1CC1)C(=O)Nc1ccc(C(N)=O)cc1 (centres undefined),inactive,
COc1cc(OC)cc(C(=O)Nc2nnc(SCC(=O)NCC3CCCO3)s2)c1 (centres undefined),inactive,
COc1ccccc1N1CC(C(=O)Nc2nnc(SCC(=O)NC(C)C)s2)CC1=O (centres undefined),inactive,
CC1CCCCN1CCCNC(=O)Cn1ncc2c([nH]c3ccccc32)c1=O (centres undefined),inactive,
CCN(CC(=O)Nc1c(F)cccc1F)C(=O)c1ccc(S(=O)(=O)N2CCCCC2)cc1,inactive,
CCN1CCN(C2CCCCC2NS(=O)(=O)c2ccc(Cl)cc2)CC1 (centres undefined),inactive,
O=C(Nc1ccc(Cl)cc1)c1cccc(OC(=S)N2CCOCC2)c1,inactive,
COc1cc(NC(=O)c2cccs2)ccc1NC(=O)c1ccccc1Cl,inactive,
CC(C)c1ccc(N2CCN(C(=O)c3ccccc3NC(=O)/C=C(\C(=O)O)c3ccccc3)CC2)cc1,13.1 µM (active),
O=C(COC(=O)c1cccs1)Nc1ccccc1Cl,inactive,
Cc1cc(NC(=O)CCC(=O)N(Cc2ccccc2)C(C(=O)NC2CCCC2)c2ccc(C)o2)no1 (centres undefined),inactive,
CN(CC#CCC(c1ccccc1)c1ccccc1)C(C)(C)C,9.28 µM (active),

Compound,Potency,"activity change, negative = inhibition"
Cc1nn2c(c1-c1ccccc1)N=C(c1ccco1)CC2c1ccccc1 (centres undefined),14.7 µM (active),
CC(=O)N1CCN(C(=O)C2(NC(=O)Nc3ccc(C)cc3)CCCCC2)CC1,inactive,
COC(=O)c1c(NC(=O)C2CC(C)=C(C)CC2C(=O)O)sc2c1CCCCC2 (centres undefined),inactive,
COc1ccccc1-n1ccnc(SCC(=O)NC2CCCCC2)c1=O,inactive,
Cc1cc(SCc2c(F)cccc2Cl)nc(=O)[nH]1,inactive,
COc1ccccc1-n1c(C)nc2cc(C(=O)NCc3ccc4c(c3)OCO4)ccc21,inactive,
O=C(C[n+]1cc(Br)cc2ccccc21)c1ccc(F)cc1,11.7 µM (active),
C=CCOc1ccc(C(=O)Nc2ccccc2C(=O)N2CCCC2)cc1,inactive,
COc1ccc(-c2noc(CNC(=O)C(C)Oc3ccccc3)n2)cc1 (centres undefined),inactive,
COc1ccc2cc(C(=O)C3CCCN(C(=O)c4sc(C)nc4C)C3)ccc2c1 (centres undefined),inactive,
COc1ccc(S(=O)(=O)N2CCC(C(=O)N3CCCC3)CC2)cc1C,inactive,
COCC(=O)N1CCCC(C(=O)c2ccc(C(F)(F)F)cc2)C1 (centres undefined),inactive,
COc1ccc(C)cc1NC(=O)CSc1ccc(Cl)cc1,inactive,
Nc1ccccc1SC(C[N+](=O)[O-])c1ccccc1 (centres undefined),4.15 µM (active),
O=[N+]([O-])c1cc([N+](=O)[O-])c2cccnc2c1O,inactive,
CCc1noc(C)c1C(=O)Nc1nc(-c2ccccc2)cs1,inactive,
Cc1cc(O)c(C2(O)C(=O)Nc3ccccc32)cc1C (centres undefined),inactive,
O=C(Nc1ccc(S(=O)(=O)N2CCCCC2)cc1)c1cnccn1,inactive,
O=C(NNS(=O)(=O)c1ccc([N+](=O)[O-])cc1)C1CCCCC1,inactive,
Cc1cc(NC(=O)CSC2=NS(=O)(=O)c3cc(Cl)ccc3N2)no1,inactive,
CCC(c1nnnn1C1CCCC1)N1CCN(C(=O)c2ccco2)CC1 (centres undefined),8.28 µM (active),
Cc1cc(C)cc(OCC(=O)Nc2ccc(N3CCOCC3)cc2N2CCOCC2)c1,11.7 µM (active),

Compound,Potency,"activity change, negative = inhibition"
CCOc1ccc(N(C)S(=O)(=O)c2cnc[nH]2)cc1,inactive,
CCOC(=O)c1c(C)oc2ccc(OCC(=O)N(CC)CC)cc12,inactive,
O=C(CN1C(=O)CCC1=O)Nc1ccc(S(=O)(=O)N2CCOCC2)cc1,inactive,
Cc1ccc2nc(SCC(=O)Nc3cccc4ccccc34)nc(=O)n2c1,inactive,
CCN(CC)C(CNC(=O)CSc1nnnn1-c1cccc(F)c1)c1ccco1 (centres undefined),inactive,
Cc1[nH]nc(-c2ccc(OCc3cnn(-c4ccccc4)c3)cc2O)c1Oc1ccc(Cl)cc1,5.22 µM (active),
O=C(c1cc(COc2cccc(C(F)(F)F)c2)on1)N1CCSCC1,inactive,
Cc1cccc(-n2c(C)cc(/C=N\NC(=O)c3cccs3)c2C)c1,5.22 µM (active),
O=C(NCc1ccco1)/C(=C/c1ccco1)NC(=O)c1ccccc1,inactive,
Cc1cc2oc(=O)cc(CN3CCN(Cc4ccccc4)CC3)c2cc1C,inactive,
CCOC(=O)C1=C(C)NC(=O)NC1c1ccccc1 (centres undefined),inactive,
Cn1c(=O)c2c(ncn2CCc2ccccc2)n(C)c1=O,inactive,
Cc1ccc(C(C(=O)NCC2CCCO2)N(C(=O)c2snc(C(N)=O)c2N)c2ccc(C(C)C)cc2)o1 (centres undefined),9.28 µM (active),
COc1ccc(CC(NC(C)=O)C(=O)NC2CCN(C(=O)c3ccc(Cl)cc3)CC2)cc1 (centres undefined),inactive,
CCc1ccc2nc(N(CCCN(C)C)C(=O)c3ccc4c(c3)OCCO4)sc2c1,3.29 µM (active),
CC(=O)CC[C@@H](C)O[C@@H]1OC(C)[C@H](O)CC1O (some centres undefined),inactive,
CO[C@H]1[C@@H]2C=CO[C@@H](O[C@H]3O[C@@H](CO)[C@H](O)[C@@H](O)[C@@H]3O)[C@@H]2[C@@]2(CO)O[C@@H]12,inactive,
CN(CC(=O)NCCc1ccc(F)cc1)CC(=O)Nc1ccc(F)c(F)c1F,inactive,
NC(=O)COC(=O)c1ccc2c(c1)C(=O)N(Cc1ccco1)C2=O,inactive,
Cc1ccccc1Nc1nnc(C)c(=O)[nH]1,inactive,
O=[N+]([O-])c1ccc(S(=O)(=O)Nc2cccc(-c3ccc(N4CCCC4)nn3)c2)cc1,inactive,
O=C(COC(=O)c1cc(S(=O)(=O)N2CCOCC2)ccc1Cl)NCCc1ccccc1,inactive,

Compound,Potency,"activity change, negative = inhibition"
Cc1ccccc1OCC(=O)N(Cc1cccc(F)c1)C1CCS(=O)(=O)C1 (centres undefined),inactive,
COC(=O)Cc1ccc(Oc2ncc(C(F)(F)F)cc2Cl)cc1,inactive,
Cc1[nH]n(C)c(=O)c1C(=O)c1c(-c2c(Cl)cccc2Cl)noc1C,inactive,
Cn1ccc(NC(=O)Nc2ccc(Cl)cc2)n1,inactive,
Cc1ccc(C(=O)c2c(NC(=O)c3ccncc3)sc3c2CCCC3)cc1,6.57 µM (active),
Cc1cccc([C@@H]2[C@@H]3C(=O)N(C)C(=O)[C@@H]3[C@@H]3C(=O)Nc4ccccc4C(=O)N23)c1,inactive,
CS(=O)(=O)Nc1cccc(C2=NN(C(=O)c3cccc(F)c3)C(c3cccs3)C2)c1 (centres undefined),11.7 µM (active),
Cn1nc(C(F)(F)F)c2cc(NC(=O)OCC(C)(C)C)sc21,2.33 µM (active),
COc1ccc(Cc2nc3ccc(C(=O)NCC4CCOCC4)cc3o2)cc1OC,inactive,
CC(C)NC(=O)N1CCN(c2ccncc2S(=O)(=O)N2CCCCC2)CC1,inactive,
S=c1[nH]nc(-c2cc(-c3ccsc3)n[nH]2)n1-c1ccccc1,inactive,
CCOC(=O)c1c(NC(=O)C2(C)Cc3ccccc3C(=O)O2)sc2c1CCCC2 (centres undefined),inactive,
COc1ccccc1Nc1ncc(C(C)=O)c(C)n1,inactive,
CCc1ccccc1NC(=O)c1cccs1,inactive,
COc1ccccc1OCC(=O)Nc1c2c(nn1-c1ccc(F)cc1)CS(=O)(=O)C2,10.4 µM (active),
Cc1ccc(S(=O)(=O)N2CCN(C)CC2)cc1C(=O)NC1CCCCC1,inactive,
COc1ccc(C2Nc3ccccc3C(=O)N2c2ccc(Cl)cc2)cc1Cn1cc([N+](=O)[O-])cn1 (centres undefined),inactive,
C[C@H](NC(=O)c1ccccc1Cl)C(=O)OCC(=O)N1CCN(c2ccccc2)CC1,inactive,
CCOC(=O)CC1C(=O)NCCN1C(=O)COc1ccc(Br)cc1C (centres undefined),inactive,
COc1ccc(S(=O)(=O)N2CCN(CC(=O)NCC3(N4CCOCC4)CCCCC3)CC2)cc1,9.28 µM (active),
O=C(O)CN1c2cccc3cccc(c23)S1(=O)=O,inactive,
